# Test results taken from PubChem BioAssay AID624491 (Broad Institute, 2012).
# Hit rate of the full screen: of about 1,800 compounds, about 1,400 (78%) were called active. Roughly 2% stayed inconclusive and do not appear here. The set was probably picked from earlier hits. The list is a sample of the results. Results with a measured potency or affinity are listed apart. Values without a mark were called inactive.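 The calls were made as follows: active = fitted curve crossing a set activation limit at or below the highest valid dose tested; inconclusive = flat fit at 30 to 70% activation, or poor fit; inactive = the rest, including signal decreases.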
# Assay: blockers of NLG process in reporter cells – D54 ERlucT cells, luminescence, cherry-picks, dose response (AID 624491);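 also: signal gain reflects blocked N-linked glycosylation of a luciferase reporter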
# Conditions: D54 ERlucT glycosylation luciferase reporter, 24 h, 100% = twice neutral-control luminescence; series mostly up to 19.5 µM; activation (NLG inhibition): at the top concentration
row,SMILES,activation (NLG inhibition)
1,COc1ccc(NC(=O)C2Cc3c(-c4ccc5c(c4)OCO5)ccnc3O2)cc1 (stereo unspecified),-4.2%
2,O=C(O)c1ccccc1OC(C(=O)Nc1cc(Cl)cc(Cl)c1)c1ccccc1 (stereo unspecified),173%
3,CCOc1cc(S(=O)(=O)NCc2ccc(OC)cc2)c(OCC)cc1-n1cnnn1,74.3%
4,CCOc1ccc2c(c1)C(=NNC(=O)c1ccncc1)c1cc(OCC)ccc1-2,12.9%
5,Cc1cc(O)c(NC(=O)c2cc([N+](=O)[O-])ccc2Cl)cc1C,41.7%
6,O=C(Nc1cccc(C(F)(F)F)c1)c1sc(Cl)nc1C(F)(F)F,6.11%
7,O=C(Cc1cccs1)NCCS(=O)(=O)N1CCN(c2ccccc2F)CC1,31.5%
8,CNC(=O)COC(=O)c1ccccc1C(=O)c1ccc(Cl)c([N+](=O)[O-])c1,11% [at 1.2 µM]
9,CCc1ccc(NC(=O)Cn2c(=O)n(CCC(=O)NC3CCN(Cc4ccccc4)CC3)c(=O)c3ccccc32)cc1,133%
10,CCCn1c2ccccc2c2cnn(CC(=O)NC3CCCC(C)C3C)c(=O)c21 (stereo unspecified),9.84% [at 5 µM]
11,COc1ccc(CN(C(=O)c2ccc(CN3CCOCC3)o2)C(C(=O)NCC2CCCO2)c2ccc(F)cc2)cc1 (stereo unspecified),2.01%
12,O=C1OC(c2ccc(F)cc2)CC1CN1CCOCC1 (stereo unspecified),13.6%
13,Nc1c(C(=O)c2ccccc2)sc2nsc(SCCN3CCOCC3)c12,28.1%
14,COC(=O)Nc1ccc(S(=O)(=O)N2CCCc3ccccc32)cc1,-4.31%
15,CCOc1ccc2[nH]c(=O)c(CN(Cc3ccc(F)cc3)C(=O)c3ccco3)cc2c1,31.5%
16,O=C(N/N=C/c1cccnc1)c1cc(-c2ccc(Br)cc2)nc2ccccc12,9.58%
17,COc1ccc(CN2C(=O)C(C)Nc3ncnc(N4CCc5ccccc5C4)c32)cc1 (stereo unspecified),6.37%
18,CC1Nc2ncnc(N3CCc4ccccc4C3)c2N(Cc2ccc(Br)cc2)C1=O (stereo unspecified),41.9%
19,Cc1cccc2[nH]c3c(N4CCC5(CC4)OCCO5)ncnc3c12,23.9%
20,COc1ccc(Cn2c(=O)c3[nH]cnc3n(-c3ccccc3C)c2=O)cc1,41.5%
21,O=C(Nc1ccccc1)N1CCC(c2nc(-c3ccc(S(=O)(=O)N4CCOCC4)cc3)no2)CC1,17.9%
22,COc1ccc(/C=C/C(=O)c2ccc3c4c(cccc24)CC3)cc1,41.7%
23,COc1cc(/C=C/C(=O)c2ccc(Cl)s2)cc(OC)c1O,11.1%
24,COc1cc(O)c(C(=O)/C=C/c2ccccc2)c(OC)c1,18.2%
25,COc1ccc(/C=C2\CN(Cc3ccccc3)C/C(=C\c3ccc(OC)cc3)C2=O)cc1,-8.86%
26,CN1C/C(=C\c2ccc(N3CCOCC3)cc2)C(=O)/C(=C/c2ccc(N3CCOCC3)cc2)C1,-8.7%

row,SMILES,activation (NLG inhibition)
1,CCOc1ccc(/C=C/C(=O)c2ccccc2)cc1OC,28.2%
2,COc1ccc(C(=O)/C=C/c2ccc(OC3CSC3)cc2)cc1OC,55.4%
3,COc1ccc(C2=Nn3c(nnc3-c3ccco3)SC2)cc1,68.5%
4,COc1ccc(OC)c(-c2nnc3n2N=C(c2ccc(OC)c(OC4CCCC4)c2)CS3)c1,-3.46%
5,COc1ccc(C2=Nn3c(nnc3-c3ccc(OC)cc3)SC2)cc1,7.21%
6,COc1ccc2nc(-c3ccco3)c(-c3ccco3)nc2c1,2.38%
7,O=S1(=O)C=CC(Nc2cccc(Cl)c2)C1 (stereo unspecified),19.2%
8,O=C(CSc1nc2nc(-c3cccs3)cc(C(F)(F)F)c2c(=O)[nH]1)C(F)(F)F,36.6%
9,Cc1ccc(C)n1-c1ccc(C(=O)/C=C/N(C)C)cc1,5.31%
10,Cc1ccc(-c2cc(NC(=O)CCl)n(-c3ccccc3)n2)cc1,-70.1%
11,CCOc1ccccc1NC(=O)Cn1nnc(C(=O)NCc2ccc3c(c2)OCO3)c1N,46.6%
12,COc1cc(Cl)c(C)cc1NC(=O)CN1CCN(C(=O)C2CC2)CC1,21.3%
13,COc1ccc(NC(=O)C2Cc3c(-c4cccc(C(C)=O)c4)ccnc3O2)cc1 (stereo unspecified),16.6%
14,CCNC(=O)COc1ccc(/C=C2\COc3ccccc3C2=O)cc1OC,19.8% [at 5 µM]
15,CN(Cc1ccc(Cl)s1)C(=O)CCl,-17.1%
16,CCN(CC(=O)NCc1ccc(F)cc1)C(=O)/C=C/c1ccc(OC)c(S(=O)(=O)NC(C)C)c1,40%
17,CN1C(=O)c2cccc3c(S(=O)(=O)Nc4ccccc4F)ccc1c23,52.8%
18,CCN(CC)CCCNC(=O)c1cc2c(=O)n(CC)c3ccccc3c2s1,21.5%
19,COc1cc(C2=NOC(C(=O)NCc3cccs3)C2)cc(OC)c1OC (stereo unspecified),26.4%
20,CCOC(=O)Nc1c2ccccc2nc2ccccc12,62.4%
21,O=C(O)c1ccc(CN2C(=O)c3cccc4c([N+](=O)[O-])ccc(c34)C2=O)cc1,-46.8%
22,Cc1noc(C)c1COc1ccc(C(=O)NNC(=O)c2ccccc2)cc1,44.8%
23,CC[C@@]1(c2ccccc2OC)ON(c2ccccc2C(F)(F)F)C1=O,10.9%
24,COc1cccc(C(=O)Nc2ncc3c(n2)CC(c2ccc(OC)cc2OC)CC3=O)c1 (stereo unspecified),37.5%
25,COc1ccccc1C1=NOC(COc2ccc3c(C)cc(=O)oc3c2)C1 (stereo unspecified),33.4%
